Measured values as given in PubChem BioAssay AID1508600 (Functional Genomics Laboratory (NCATS/FGL), 2020).
The whole screen tested about 53,000 sequences, of which about 3,700 (7%) were called active.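 Rule for the calls: active = gene knockdowns whose robust z-score for IL-1 alpha signal is at least 2 or at most -2, so actives lie on both sides; inactive = the rest.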 The sample as a whole holds a higher share of actives than the screen did.

Assay: Components of the Cytosolic LPS Sensing Pathway: Gene Identification via Genome-wide siRNA Screen;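 note: robust z of the log signal after scaling to non-targeting control siRNA wells of the plate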
Conditions: RAW264.7 macrophages, IL-1a HTRF, actives lie on both sides, screened at 100 nM (by protocol), cells primed 5 h with Pam3CSK4 first
Outline: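 Knockdown: 100 nM siRNA, 48h, RAW264.7. Stimulation: Pam3CSK4 5 h, then LipidA via TransIT-TKO 24 h. Output: supernatant IL-1a HTRF, negative-control-normalized, log robust z-score; viability by CellTiter-Glo.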
In the case of GACUCUAAACCUAGCAGCGTT against Basp1, the z-score was -2.34 (active).
In the case of GGGUAGUUAUACAAACUAATT against Snapc5, the z-score was 1.53 (inactive).
In the case of GGCAGAAUAUGAGUUUGAUTT against Camk1d, the z-score was -0.161 (inactive).
With GUGAACAACAUCCAAGCGATT against Dhrs7c the z-score was 0.183 (inactive).
In the case of GGAAAGAUGUGGAAGUAAATT against Erc1, the z-score was -0.977 (inactive).
For GGAUAAAUUUCAAGAUGUGTT against Naip5, the z-score was -0.552 (inactive).
In the case of GGUCCAGUUGGAGAUGACATT against Ube2d3, the z-score was -1.04 (inactive).
For GCAAACAUGUCAAGUCCGATT against Actl6b, the z-score was 1.07 (inactive).
For GGACCCAAAUCUUUUUAGATT against Wac, the z-score was -1.03 (inactive).
With GGGAUCCCUUCUGGAAAAGTT against Dmrtc2 the z-score was 0.581 (inactive).
For GGUCUUAUGUAAGUGGUAUTT against Ociad1, the z-score was -2.03 (active).
For GGCACUCAGAAAUAUUCAGTT against Nap1l3, the z-score was 3.84 (active).
In the case of CGGUUCCAACCUUGAAAAATT against H1f10, the z-score was -0.676 (inactive).
In the case of CCUUCUCUUUGCUCUAUGUTT against Olfr1284, the z-score was -0.647 (inactive).
With GGCACUCUCAGCUUUUGACTT against Olfr2 the z-score was -2.43 (active).
With GGUUCUGGUGGUGAAUGUGTT against Kcnd1 the z-score was -1.51 (inactive).
For GCGGUUAUAAUGGGACCAUTT against Kif15, the z-score was 3.21 (active).
With GCCAAGACAUCAGAAGGAUTT against Nrxn1 the z-score was 0.202 (inactive).
With GGACAGAGAUCAAUAUUAATT against Rxfp3 the z-score was -0.0718 (inactive).
In the case of GCAAGGAGGUCCAACUAAGTT against Fzd8, the z-score was 0.239 (inactive).
With GGUCAUAGCUGGAUUCCUUTT against Olfr1453 the z-score was -1.47 (inactive).
With GCUGUUGAUUGUAAGCAAUTT against Mtap the z-score was 0.0958 (inactive).
In the case of GGACUUGAUGACAGUGAAUTT against Strada, the z-score was -2.27 (active).
For GCUGUGCAAGCAAUAUCUATT against Hnrnpm, the z-score was 0.423 (inactive).
With GGCAUGGAAUGAGCUUUUCTT against Nr2e3 the z-score was 3.83 (active).
In the case of GCAAAAAAUCACUUCGAGUTT against Mgat4a, the z-score was -0.377 (inactive).
In the case of CCUACAGAUAGGUAUGUAGTT against Exo1, the z-score was -2.07 (active).
With “GGCGCACAAAGCUGUUCUUTT against Zbtb43” the z-score was -0.87 (inactive).
In the case of GGUAAAAGCUGUUUGAGAGTT against Smim3, the z-score was -3.43 (active).
With GCUUUCACUAAUCAGUACATT against Setd5 the z-score was -0.0813 (inactive).
In the case of GGUUUUAUGAGAAAGCAGATT against Ogfod1, the z-score was 0.0298 (inactive).
For CCUAAGCUUAUCUCAUAUUTT against 4930449I24Rik, the z-score was -0.572 (inactive).
With CCUCUCCAACAACCAACUATT against Lrrc47 the z-score was -0.27 (inactive).
In the case of “GGAUGGAACAUAUGAUUAGTT against Vmn1r234”, the z-score was 0.653 (inactive).
With GGAAAAUGAAGGUUCAGAATT against Pkib the z-score was -0.185 (inactive).
In the case of GGAAAGGACAAGAAAAUUUTT against Strn, the z-score was -2.03 (active).
With CGAUAUUUGGUGUGAAAUGTT against Tmem70 the z-score was -0.609 (inactive).
With CCAUGUUCAGAAGAGAAUATT against Igsf11 the z-score was -1.69 (inactive).
With GGUGGCCGUGAAGAAGAUCTT against Mapk4 the z-score was -0.902 (inactive).
For GGACAAUUGGAAGAUUUGGTT against Ccdc88a, the z-score was -1.23 (inactive).
In the case of GGUUAUGGUAUUAACAGGUTT against Slc17a4, the z-score was 0.112 (inactive).
In the case of GCACAACGGUUCGUUGUUATT against 4933427E11Rik, the z-score was -1.17 (inactive).
With CCUCGUUAUCCUCAUGGGATT against Alppl2 the z-score was 0.649 (inactive).
With GGAGCUAUGUUCAGUUCUUTT against Qsox1 the z-score was 0.438 (inactive).
With UGUAUCUUUCUGUAGUUCUTT against Taar7e the z-score was 0.195 (inactive).
With GGUUUGUAUCUUAAAUGCCTT against Tdpoz4 the z-score was 2.88 (active).
For GCAGAUGCGCUUGGAACUUTT against Pde4b, the z-score was 0.0658 (inactive).
In the case of GGACUUCUUAACCGCCCUGTT against Sirt5, the z-score was 0.355 (inactive).
In the case of GGUCCUUAGGUGACCUCCUTT against Lrrc20, the z-score was -0.249 (inactive).
With GGCACAUGAGACAGCUUUUTT against Tmem160 the z-score was 0.0311 (inactive).
In the case of GGGAUCCCGCAAAAUCAGATT against Osm, the z-score was 0.63 (inactive).
With GGCUUCGUAGCUUUACAAATT against Abca6 the z-score was -0.846 (inactive).
For GGCAGUUAUUCAGAAUUGATT against Nfu1, the z-score was -2.2 (active).
With GCUUUUCAUACCUGUUUCCTT against 9930111J21Rik2 the z-score was -0.227 (inactive).
For GGCAAUCAUGUGGACUUCATT against C230071H18Rik, the z-score was 0.714 (inactive).
With GGUCACUGAACCUAUUUCCTT against Arhgap15 the z-score was -2.56 (active).
With GGGCAGAAAACAACUGGAATT against Pappa the z-score was -1.1 (inactive).
With GCAGAAGUCUCGUAUCCAGTT against Arl6ip4 the z-score was 0.337 (inactive).
For GGCCCAUAAUUAAAUGUUUTT against Stac2, the z-score was 0.438 (inactive).
For GGUGUCUCUCCAGGAUAACTT against Ctrl, the z-score was -0.511 (inactive).
In the case of GGUGAUUUCUAUCGAUUUUTT against Dhrs9, the z-score was 0.144 (inactive).
With CCUAGAAAUGAUUGUUGUUTT against Ncapg2 the z-score was 1.98 (inactive).
With GCCAUGGGUCUCAGAAAGATT against Zxda the z-score was -0.247 (inactive).
In the case of CCUUGACCUUAAUGUCUUCTT against Fgf23, the z-score was 2.05 (active).
For GCCAACCCUGAAAACCCUUTT against Gc, the z-score was -2.54 (active).
For GAGAUGGAAAGUGGUUUCUTT against Olfr1226, the z-score was 0.543 (inactive).
In the case of GAGCAUCCGCUACUUGGUATT against Nmnat1, the z-score was 0.0484 (inactive).
With “CCAUUUCAGGCAUGAAGAATT against Tsga10” the z-score was -1.13 (inactive).
